According to PubChem BioAssay (NCI):
About 79,000 compounds went through this panel and 15% of them were active in at least one assay; those are over-represented in the sample as a whole. Calls of active or inactive are those of the source. No stated cut-off is given here; in the data, active means growth inhibition above about 70%; inactive means the rest.

Key:
[1] = NCI Yeast Anticancer Drug Screen. Data for the rad52 strain (AID 147);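 further: 0% = growth of vehicle-treated control cultures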; details: S. cerevisiae rad52 mutant growth inhibition, active compounds read high
In short: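 Read-out: growth inhibition versus vehicle-treated controls. Cells were a DNA repair-deficient yeast strain treated with compounds.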

[2] = NCI Yeast Anticancer Drug Screen. Data for the wt1 strain (AID 149);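 further: 0% = growth of vehicle-treated wt1 cultures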; details: S. cerevisiae wt1 strain (SPY 50644) growth inhibition, active compounds read high
In short: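 wt1 yeast, compound-treated; % growth inhibition vs vehicle control.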

[3] = NCI Yeast Anticancer Drug Screen. Data for the rad50EPP+ strain (AID 151);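 further: 0% = growth of vehicle-treated control cultures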; details: S. cerevisiae rad50 mutant strain, active compounds read high
In short: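 Growth inhibition read against vehicle controls in rad50EPP+ yeast, a strain altered in DNA damage repair, after compound exposure.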

[4] = NCI Yeast Anticancer Drug Screen. Data for the mgt1 strain (AID 153); details: S. cerevisiae mgt1 mutant growth inhibition, active compounds read high
In short: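 mgt1 yeast grown with test compound; read-out is growth inhibition versus vehicle-treated cultures.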

[5] = NCI Yeast Anticancer Drug Screen. Data for the rad50 strain (AID 155);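 further: 0% = growth of vehicle-only cultures of the same strain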; details: S. cerevisiae rad50 strain growth inhibition, active compounds read high
In short: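 Genetically altered yeast (DNA repair pathway); compound treatment; growth inhibition vs vehicle ctrl.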

[6] = NCI Yeast Anticancer Drug Screen. Data for the mec2-1 strain (AID 157); details: S. cerevisiae mec2-1 strain, active compounds read high
In short: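 Yeast mec2-1 mutant treated with compound. Readout: growth inhibition vs vehicle controls.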

[7] = NCI Yeast Anticancer Drug Screen. Data for the rad14 strain (AID 159);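 further: 0% = growth of vehicle-treated control cultures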; details: S. cerevisiae rad14 strain growth inhibition, active compounds read high
In short: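 Test compounds were applied to a repair-deficient yeast strain. Its growth was then compared with that of cultures given vehicle alone, and inhibition was expressed relative to those controls.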

[8] = NCI Yeast Anticancer Drug Screen. Data for the sgs1 mgt1 strain (AID 161);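 further: 0% = growth of cultures given vehicle only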; details: S. cerevisiae sgs1 mgt1 strain, at 50.0 µM, active compounds read high
In short: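 Mutant yeast exposed to compound; growth scored against vehicle-only wells.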

[9] = NCI Yeast Anticancer Drug Screen. Data for the CLN2oe strain (AID 163);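 further: 0% = growth of vehicle-only control cultures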; details: S. cerevisiae CLN2oe strain, active compounds read high
In short: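 Read-out: yeast growth inhibition, expressed relative to vehicle-only controls. The strain bears an engineered cell-cycle alteration.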

[10] = NCI Yeast Anticancer Drug Screen. Data for the cln2 rad14 strain (AID 165);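 further: 0% = growth equal to vehicle treated cultures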; details: S. cerevisiae cln2 rad14 strain, at 50.0 µM, active compounds read high
In short: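 cln2 rad14 yeast strain; compound exposure; growth inhibition read vs vehicle controls.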

[11] = NCI Yeast Anticancer Drug Screen. Data for the bub3 strain (AID 167); details: S. cerevisiae bub3 mutant strain, active compounds read high
In short: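 Yeast carrying a defined mutation is treated with each compound, and growth is compared with that of vehicle-exposed cells to give inhibition.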

[12] = NCI Yeast Anticancer Drug Screen. Data for the wt2 strain (AID 169);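 further: 0% = growth of vehicle-treated yeast cultures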; details: S. cerevisiae wt2 strain growth inhibition, active compounds read high
In short: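 Read-out: growth inhibition versus vehicle-treated control cultures after compound exposure of the yeast strain.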

[13] = NCI Yeast Anticancer Drug Screen. Data for the mlh1 strain (AID 171);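 further: 0% = growth of vehicle-treated control cultures of the same strain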; details: S. cerevisiae mlh1 strain growth inhibition, active compounds read high
In short: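 Read-out: growth inhibition versus vehicle controls. Strain: engineered yeast with a defined DNA repair or cell cycle defect, compound-treated.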

[14] = NCI Yeast Anticancer Drug Screen. Data for the mlh1 rad18 strain (AID 175); details: S. cerevisiae mlh1 rad18 strain growth inhibition; at 50.0 µM; active compounds read high
In short: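 Yeast w/ defined DNA-repair lesions; compound exposure; growth vs vehicle controls → % inhibition.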

[15] = NCI Yeast Anticancer Drug Screen. Data for the rad18 strain (AID 177); details: S. cerevisiae rad18 mutant growth inhibition, active compounds read high
In short: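 Readout: growth inhibition vs vehicle controls. Cells: genetically altered yeast strain, DNA repair defect.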

Measured: growth inhibition

S=P(N1CC1)(N1CC1)N1CC1
inactive: [1]; at 1.2 µM -1% | [1]; at 3.7 µM 2% | [1]; at 11.0 µM 3% | [1]; at 33.0 µM 4% | [1]; at 100.0 µM 16% | [2]; at 1.2 µM -3% | [2]; at 3.7 µM -3% | [2]; at 11.0 µM -2% | [2]; at 33.0 µM -2% | [2]; at 100.0 µM -22% | [3]; at 1.2 µM -4% | [3]; at 3.7 µM -5% | [3]; at 11.0 µM -4% | [3]; at 33.0 µM 7% | [3]; at 100.0 µM 34% | [4]; at 1.2 µM -5% | [4]; at 3.7 µM -2% | [4]; at 11.0 µM -1% | [4]; at 33.0 µM -1% | [4]; at 100.0 µM -1% | [5]; at 1.2 µM -3% | [5]; at 3.7 µM 0% | [5]; at 11.0 µM 4% | [5]; at 33.0 µM 6% | [5]; at 50.0 µM 28.6% | [5]; at 100.0 µM 23% | [6]; at 1.2 µM -5% | [6]; at 3.7 µM -3% | [6]; at 11.0 µM -1% | [6]; at 33.0 µM -2% | [6]; at 50.0 µM -0.7% | [6]; at 100.0 µM 5% | [7]; at 1.2 µM 0% | [7]; at 3.7 µM 3% | [7]; at 11.0 µM 5% | [7]; at 33.0 µM 9% | [7]; at 100.0 µM 20% | [8] 30.1% | [9]; at 1.2 µM -4% | [9]; at 3.7 µM 0% | [9]; at 11.0 µM -6% | [9]; at 33.0 µM -10% | [9]; at 100.0 µM -3% | [10] 6.4% | [11]; at 1.2 µM -3% | [11]; at 3.7 µM -2% | [11]; at 11.0 µM 0% | [11]; at 33.0 µM -6% | [11]; at 50.0 µM 13.8% | [11]; at 100.0 µM -11% | [12]; at 1.2 µM -1% | [12]; at 3.7 µM -2% | [12]; at 11.0 µM -2% | [12]; at 33.0 µM -17% | [12]; at 100.0 µM 2% | [13]; at 1.2 µM 0% | [13]; at 3.7 µM -1% | [13]; at 11.0 µM -2% | [13]; at 33.0 µM 1% | [13]; at 100.0 µM 7% | [14] -2.75% | [15]; at 1.2 µM -3% | [15]; at 3.7 µM -1% | [15]; at 11.0 µM 6% | [15]; at 33.0 µM 24%
active: [15]; at 100.0 µM 78%
